Results published in PubChem BioAssay AID1159580 (chemical genetic matrix, 2015).
“And” between values parts separate entries of the source, which are not always exact repeats. Equal values may be shown once. In all, about 5,500 compounds went through this assay and about 2,000 (36%) were called active. About 18% were inconclusive and are not listed. Cut-off read from the data, not from the text of the source: active = normalized growth mostly below about 0.91 (no sharp cut-off); inconclusive = no clear call, values can overlap the other calls; inactive = mostly above about 0.92. Some of the results follow.

Experiment: chemical genetic growth profiling, strain panel (AID 1159580);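 note: tested at 20 µM; growth read once vehicle control cultures reached saturation at 30 °C; 1 = growth at the plate median or of vehicle wells; lower values mean less growth of the strain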
Conditions: growth OD

Measured: normalized growth

COc1cc(Cc2cnc(N)nc2N)cc(OC)c1OC
inactive: S. cerevisiae deletion strains, locus YJR075W, strain HOC1, active compounds read low 1.01 | S. cerevisiae deletion strains, locus YKL009W, strain mrt4, active compounds read low 1.04 | S. cerevisiae deletion strains, locus YKL068W, active compounds read low 0.986 | S. cerevisiae deletion strains, locus YKL085W, strain MDH1 (second series), active compounds read low 1.03 | S. cerevisiae deletion strains, locus YKL085W, strain MDH1, active compounds read low 1.03 | S. cerevisiae deletion strains, locus YKL160W, strain elf1, active compounds read low 1.01 | S. cerevisiae deletion strains, locus YKL190W, strain CNB1, active compounds read low 1.01 | S. cerevisiae deletion strains, locus YKR001C, strain vps1, active compounds read low 0.989 | S. cerevisiae deletion strains, locus YKR026C, strain gcn3, active compounds read low 1 | S. cerevisiae deletion strains, locus YKR091W, strain srl3, active compounds read low 1.01 | S. cerevisiae deletion strains, locus YLL001W, strain dnm1, active compounds read low 0.993 | S. cerevisiae deletion strains, locus YLL026W, active compounds read low 1.01 | S. cerevisiae deletion strains, locus YLL041C, strain sdh2, active compounds read low 1.01 | S. cerevisiae deletion strains, locus YLR027C, strain aat2, active compounds read low 1.01 | S. cerevisiae deletion strains, locus YLR039C, strain RIC1, active compounds read low 1.03 | S. cerevisiae deletion strains, locus YLR058C, strain SHM2, active compounds read low 1 | S. cerevisiae deletion strains, locus YLR102C, strain apc9, active compounds read low 0.994 | S. cerevisiae deletion strains, locus YLR113W, strain HOG1, active compounds read low 0.994 | S. cerevisiae deletion strains, locus YLR221C, strain rsa3, active compounds read low 0.998 | S. cerevisiae deletion strains, locus YLR258W, strain gsy2, active compounds read low 1.02 | S. cerevisiae deletion strains, locus YLR262C, strain YPT6 (second series), active compounds read low 1.01 | S. cerevisiae deletion strains, locus YLR262C, strain YPT6, active compounds read low 1.03 | S. cerevisiae deletion strains, locus YLR268W, strain sec22, active compounds read low 0.978 | S. cerevisiae deletion strains, locus YLR320W, strain mms22, active compounds read low 1.02 | S. cerevisiae deletion strains, locus YLR330W, strain CHS5, active compounds read low 1 | S. cerevisiae deletion strains, locus YLR342W, strain FKS1 (second series), active compounds read low 0.992 | S. cerevisiae deletion strains, locus YLR342W, strain FKS1, active compounds read low 1 | S. cerevisiae deletion strains, locus YLR357W, strain rsc2, active compounds read low 0.998 | S. cerevisiae deletion strains, locus YLR370C, strain arc18, active compounds read low 1.01 | S. cerevisiae deletion strains, locus YLR371W, strain rom2, active compounds read low 0.991 | S. cerevisiae deletion strains, locus YLR384C, strain iki3, active compounds read low 1.02 | S. cerevisiae deletion strains, locus YLR418C, strain cdc73, active compounds read low 0.961 | S. cerevisiae deletion strains, locus YML016C, strain PPZ1, active compounds read low 0.994 | S. cerevisiae deletion strains, locus YML032C, strain rad52, active compounds read low 0.981 | S. cerevisiae deletion strains, locus YML120C, strain ndi1, active compounds read low 1.02 | S. cerevisiae deletion strains, locus YML124C, strain tub3, active compounds read low 0.991 | S. cerevisiae deletion strains, locus YMR058W, strain fet3, active compounds read low 1 | S. cerevisiae deletion strains, locus YMR078C, strain ctf18, active compounds read low 0.987 | S. cerevisiae deletion strains, locus YMR125W, strain sto1, active compounds read low 1.04 | S. cerevisiae deletion strains, locus YMR129W, active compounds read low 1.01 | S. cerevisiae deletion strains, locus YMR205C, strain PFK2, active compounds read low 1.03 | S. cerevisiae deletion strains, locus YMR223W, strain ubp8, active compounds read low 1.01 | S. cerevisiae deletion strains, locus YMR231W, strain pep5, active compounds read low 1.02 | S. cerevisiae deletion strains, locus YMR263W, strain SAP30, active compounds read low 1 | S. cerevisiae deletion strains, locus YMR307W, strain GAS1, active compounds read low 1.03 and 1 | S. cerevisiae deletion strains, locus YNL067W, strain RPL9B, active compounds read low 1 | S. cerevisiae deletion strains, locus YNL071W, strain lat1, active compounds read low 1.01 | S. cerevisiae deletion strains, locus YNL128W, strain TEP1, active compounds read low 0.998 | S. cerevisiae deletion strains, locus YNL153C, strain GIM3, active compounds read low 0.991 | S. cerevisiae deletion strains, locus YNL175C, strain NOP13, active compounds read low 0.937 | S. cerevisiae deletion strains, locus YNL183C, strain NPR1, active compounds read low 0.934 | S. cerevisiae deletion strains, locus YNL197C, strain WHI3, active compounds read low 0.956 | S. cerevisiae deletion strains, locus YNL209W, strain ssb2, active compounds read low 1.01 | S. cerevisiae deletion strains, locus YNL224C, strain SQS1, active compounds read low 0.981 | S. cerevisiae deletion strains, locus YNL233W, strain BNI4, active compounds read low 1.01 | S. cerevisiae deletion strains, locus YNL248C, strain rpa49, active compounds read low 1.02 | S. cerevisiae deletion strains, locus YNL250W, strain rad50, active compounds read low 0.988 | S. cerevisiae deletion strains, locus YNL271C, strain bni1, active compounds read low 0.985 | S. cerevisiae deletion strains, locus YNL298W, strain CLA4, active compounds read low 0.985 | S. cerevisiae deletion strains, locus YNL307C, strain MCK1, active compounds read low 0.994 | S. cerevisiae deletion strains, locus YNL322C, strain KRE1 (second series), active compounds read low 1.03 | S. cerevisiae deletion strains, locus YNL322C, strain KRE1, active compounds read low 1 and 0.976 | S. cerevisiae deletion strains, locus YNR049C, strain mso1, active compounds read low 1.01 | S. cerevisiae deletion strains, locus YNR052C, strain pop2, active compounds read low 0.986 | S. cerevisiae deletion strains, locus YOL006C, strain TOP1, active compounds read low 0.954 | S. cerevisiae deletion strains, locus YOL012C, strain htz1 0.78 | S. cerevisiae deletion strains, locus YOL147C, strain pex11, active compounds read low 0.996 | S. cerevisiae deletion strains, locus YOR001W, strain rrp6, active compounds read low 1.01 | S. cerevisiae deletion strains, locus YOR061W, strain CKA2, active compounds read low 1 | S. cerevisiae deletion strains, locus YOR069W, strain VPS5, active compounds read low 0.993 | S. cerevisiae deletion strains, locus YOR070C, strain gyp1, active compounds read low 1.01 | S. cerevisiae deletion strains, locus YOR080W, strain dia2, active compounds read low 1.03 | S. cerevisiae deletion strains, locus YOR083W, strain WHI5 (second series), active compounds read low 0.975 | S. cerevisiae deletion strains, locus YOR083W, strain WHI5, active compounds read low 0.999 | S. cerevisiae deletion strains, locus YOR106W, strain vam3, active compounds read low 1.01 | S. cerevisiae deletion strains, locus YOR136W, strain idh2, active compounds read low 0.992 | S. cerevisiae deletion strains, locus YOR144C, strain elg1, active compounds read low 0.989 | S. cerevisiae deletion strains, locus YOR184W, strain ser1, active compounds read low 0.991 | S. cerevisiae deletion strains, locus YOR231W, strain MKK1, active compounds read low 0.993 | S. cerevisiae deletion strains, locus YOR265W, strain rbl2, active compounds read low 1.01 | S. cerevisiae deletion strains, locus YOR270C, strain vph1, active compounds read low 1 | S. cerevisiae deletion strains, locus YOR290C, strain snf2, active compounds read low 1.03 | S. cerevisiae deletion strains, locus YOR316C, strain cot1, active compounds read low 0.994 | S. cerevisiae deletion strains, locus YPL051W, strain arl3, active compounds read low 1 | S. cerevisiae deletion strains, locus YPL055C, strain LGE1, active compounds read low 1.05 and 1.01 | S. cerevisiae deletion strains, locus YPL078C, strain atp4, active compounds read low 1.01 | S. cerevisiae deletion strains, locus YPL106C, strain sse1, active compounds read low 1.04 | S. cerevisiae deletion strains, locus YPL240C, strain hsp82, active compounds read low 1.01 | S. cerevisiae deletion strains, locus YPL241C, strain CIN2, active compounds read low 1 | S. cerevisiae deletion strains, locus YPL256C, strain CLN2, active compounds read low 0.982 | S. cerevisiae deletion strains, locus YPR119W, strain clb2, active compounds read low 0.986 | S. cerevisiae deletion strains, locus YPR141C, strain kar3, active compounds read low 0.987 | S. cerevisiae deletion strains, locus YPR163C, strain tif3, active compounds read low 0.988 | S. cerevisiae deletion strains, locus YPR167C, strain met16, active compounds read low 0.985 | S. cerevisiae deletion strains, strain wtn01, active compounds read low 0.977 | S. cerevisiae strains, strain wild type, active compounds read low 1.01
